# In PubChem BioAssay AID624300 (Southern Research Specialized Biocontainment Screening …, 2012):
# In all, about 2,400 compounds went through this assay and about 360 (15%) were called active.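 The calls were made as follows: active = viability falls under 70% at one or more tested concentrations, taken as toxicity; inactive = viability stays over 70% at every dose.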 A selection follows. Measured potencies and affinities stand elsewhere.
# Experiment: viability loss in HeLa cells – cytotoxicity control for MgcRacGAP inhibitor project, dose response (AID 624300);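 also: 100% = median of untreated control wells on the same plate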
# Conditions: CellTiter-Glo luminescence, 24 h; series mostly up to 100 µM; viability: at the top concentration
SMILES,viability,outcome
CCOc1cc(/C=N/NC(=O)c2ccc(NC(=O)C3CC3)cc2)ccc1O,88.8% (inactive),
O=C(CCN1CCCCCC1)Nc1ccc2c(c1)OCCO2,105% (inactive),
C/C(CC(=O)Nc1ccc(N(C)C)cc1)=N\NC(=O)c1ccc([N+](=O)[O-])cc1,94.7% (inactive),
O=C(Nc1ccc(O)cc1)c1cccc(Oc2ccc([N+](=O)[O-])cc2)c1,86.5% (inactive),
O=C(CNC(=O)c1ccco1)N/N=C/c1ccc(O)cc1O,108% (inactive),
Cc1ccc(OC(=S)Nc2ccc(O)cc2)cc1,109% (inactive),
Cc1ccsc1/C=N/Nc1nc2ccccc2[nH]1,89.9% (inactive),
COc1cc(/C=N/Nc2nc(C)cc(=O)[nH]2)ccc1O,94.6% (inactive),
COc1ccc(/C=N/Nc2nc3ccccc3s2)cc1O,97.9% (inactive),
COc1cc(/C=N/NC(=O)c2cc3ccccc3[nH]2)ccc1O,91.6% (inactive),
CCC(=Nc1ccc(N)cc1)C1=C(O)C(C(=O)OC)C(C)(C)CC1=O (stereo unspecified),101% (inactive),
COc1ccc(OC)c(CN2CCN(Cc3ccc(OC)c(OC)c3OC)CC2)c1,96.2% (inactive),
CC1CC(C)(C)N(C(=O)CN2CCN(C)CC2)c2ccccc21 (stereo unspecified),100% (inactive),
COc1ccccc1-n1c(=O)c2c3c(sc2n2c(=S)[nH]nc12)CCC3,88.5% (inactive),
Oc1ccc(/C=N/Nc2ncnc3c2ncn3Cc2ccccc2)cc1O,85.7% (inactive),
O=[N+]([O-])c1cccc(CN2CCN(c3cccc4[nH]ccc34)CC2)c1,105% (inactive),
COc1ccccc1/C=C(/C(=O)OCC(=O)Nc1ccc(N(C)C)cc1)c1ccccc1,102% (inactive),
COc1ccc(S(=O)(=O)N2CCC(N3CCN(c4ccccc4OC)CC3)CC2)cc1,101% (inactive),
Cc1cccc(CN2CCN(Cc3ccco3)CC2)c1,100% (inactive),
Nc1[nH]c2cc([N+](=O)[O-])ccc2c1-c1ccccn1,98.9% (inactive),
COc1ccc(NCc2cc3ccccc3[nH]c2=O)cc1,83.7% (inactive),
CN(C)c1ccc(NC(=O)COC(=O)CNC(=O)c2cccs2)cc1,100% (inactive),
Cc1cc(OCCCN2CCN(Cc3ccccc3)CC2)ccc1[N+](=O)[O-],87.5% (inactive),
Cc1c(N=C2NC(=O)/C(=C/c3ccc(O)cc3)S2)c(=O)n(-c2ccccc2)n1C,97.4% (inactive),

SMILES,viability,outcome
O=C(CSc1ccc2ccccc2n1)N/N=C/c1ccc(O)cc1,100% (inactive),
O=C(CCN1CCN(C(c2ccccc2)c2ccccc2)CC1)N/N=C/c1ccc(O)cc1,95% (inactive),
CCCOC(=O)c1ccc(O)c(OC)c1,99.9% (inactive),
COc1ccc(NC(C)c2cc(Cl)ccc2O)cc1 (stereo unspecified),88.7% (inactive),
O=C(C1CCN(Cc2cc(Cl)ccc2O)CC1)N1CCN(Cc2ccccc2)CC1,92.7% (inactive),
COc1ccc(/C=C2\C(=O)NC(=O)c3ccccc32)cc1OC,102% (inactive),
COc1cccc(CNc2ccc(N3CCC(C)CC3)cc2)c1OC,102% (inactive),
COc1cc(/C=N/NC(=O)/C(=C\c2ccc3c(c2)OCO3)NC(=O)c2ccccc2)ccc1O,101% (inactive),
COc1ccc(C(=O)N/N=C/c2ccc(N3CCOCC3)s2)cc1OC,103% (inactive),
COc1cc(/C=N/NC(=O)C(=O)NCC2CCCO2)ccc1O (stereo unspecified),102% (inactive),
Cc1cc(C)c(S(=O)(=O)Nc2ccc(O)cc2)c(C)c1,87.9% (inactive),
COc1ccc(NC(=S)Nc2cccc3ccccc23)cc1OC,105% (inactive),
O=C(Nc1ccccn1)c1ccc2ccccc2c1O,92.8% (inactive),
O=C(Nc1ccc(O)cc1)c1ccc(C(=O)c2ccccc2)o1,103% (inactive),
CCCCNc1nc(=S)[nH]c2cc(OC)c(OC)cc12,105% (inactive),
COc1ccc(CCNc2nc(=S)[nH]c3cc(OC)c(OC)cc23)cc1OC,96.6% (inactive),
CC(=O)CC(=O)Nc1ccc(Nc2ccccc2)cc1,94.8% (inactive),
COCCCn1c(=S)[nH]c2sc3c(c2c1=O)CCCC3,91.2% (inactive),
CCOc1ccc(OCCOCCN2CCCC2)cc1,100% (inactive),
Cc1cc(OCCCCCN2CCCC2)ccc1Cl,86.2% (inactive),
CN(C)CCCn1c(SCc2ccc(Cl)cc2)nnc1-c1ccncc1,100% (inactive),
N#CCCN1CCN(CCC#N)c2ccccc21,90.5% (inactive),
C/C(CC(=O)Nc1ccc(N(C)C)cc1)=N\NC(=O)c1ccc(F)cc1,98.8% (inactive),
Cn1cccc1/C=C1\SC(=Nc2ccc(O)cc2)NC1=O,114% (inactive),

SMILES,viability,outcome
O=C(c1ccccc1F)N1CCN(Cc2ccc3c(c2)OCO3)CC1,97.9% (inactive),
Cc1ccccc1CN1CCN(C(=O)c2cccc3ccccc23)CC1,86.6% (inactive),
Cc1[nH]c2ccccc2c1/C=N\NC(=O)CNc1ccc2c(c1)OCO2,98% (inactive),
COc1ccccc1N=NNc1ccccc1OC,94.3% (inactive),
COCCCNCCCCOc1c(Cl)cc(C)cc1Br,91.4% (inactive),
c1ccc(CN2CCN(CCOCCOc3ccc4c(c3)CCC4)CC2)cc1,95.6% (inactive),
Cc1cc(C)c(C)c(OCCNCc2ccccc2)c1,90.7% (inactive),
COCCNCCOCCOc1ccc(Cl)c(C)c1,93% (inactive),
CC(=O)Nc1ccc(Oc2nc(-c3ccccn3)nc3ccccc23)cc1,87.7% (inactive),
Cc1ccc(CCC(=O)Nc2ccc(N(C)C)cc2)o1,97.1% (inactive),
Cc1cc(C(=O)NNC(=O)/C=C/c2ccco2)c(C)o1,118% (inactive),
COc1cc(/C=C/C(=O)OCC(=O)NCC2CCCCC2)ccc1O,96.6% (inactive),
COc1ccc(/C=N/Nc2nc(N3CCCC3)nc(N3CCCC3)n2)cc1O,98% (inactive),
S=C(c1ccccc1)N1CCN(c2ccccc2)CC1,95.1% (inactive),
C=CCn1c(SCC(C)=O)nnc1-c1cc(-c2ccccc2)sc1N,80.6% (inactive),
CCOC(=O)c1oc2cc(O)cc(C)c2c1C,91.3% (inactive),
CCn1c(=S)[nH]c2sc3c(c2c1=O)CCCC3,89% (inactive),
COc1ccc(NCc2cccnc2)cc1,108% (inactive),
CC(=O)Nc1cccc2cc(O)ccc12,100% (inactive),
Cc1cc(Oc2ccc(-c3ccccc3)cc2)n2ncnc2n1,97.3% (inactive),
CC(=O)c1ccc(NC(=S)Nc2ccc3[nH]c(=O)[nH]c3c2)cc1,116% (inactive),
COc1cc(C=NNC(=O)c2ccccc2-n2cccc2)ccc1O,123% (inactive),
Cc1c(Cl)cccc1Nc1n[nH]c(=S)s1,93% (inactive),
Cc1ccc[n+](CC(=O)Nc2ccc(N(C)C)cc2)c1,102% (inactive),

SMILES,viability,outcome
Cc1ccc2nc(/N=C(\N)NC(=O)N3c4ccccc4Sc4ccccc43)nc(C)c2c1,94.8% (inactive),
CCOC(=O)C1=C(C)Nc2ccccc2S1,95.5% (inactive),
O=C(NC1CCN(C(=O)N2c3ccccc3Sc3ccccc32)CC1)c1ccccc1F,82.1% (inactive),
Cc1cc2nc(/N=C(\N)NC(=O)N3c4ccccc4Sc4ccccc43)nc(C)c2cc1C,,inactive
COc1ccc2nc(/N=C(\N)NC(=O)N3c4ccccc4Sc4ccccc43)nc(C)c2c1,84.3% (inactive),
Cc1ccc2c(C)nc(/N=C(\N)NC(=O)N3c4ccccc4Sc4ccccc43)nc2c1,,inactive
Cc1nc(/N=C(\N)NC(=O)N2c3ccccc3Sc3ccccc32)nc2ccccc12,94.9% (inactive),
CC1(C)CC(NC(=O)N2c3ccccc3Sc3ccccc32)CC(C)(C)N1,102% (inactive),
CN(CC(=O)NCc1ccccc1)Cc1cccc(F)c1,95.2% (inactive),
O=C(CSc1nnc(C2CC2)n1C1CC1)N1CCN(c2ccc(O)cc2)CC1,102% (inactive),
CC1(C)OC(=O)C(=NNc2ccc(O)cc2)C(=O)O1,93.8% (inactive),
Cc1cc(-c2cc(C)c(N)cc2C)c(C)cc1N,107% (inactive),
CC(=O)C[C@H]1c2cc(F)ccc2S(=O)(=O)N1c1ccc(N(C)C)cc1,92.8% (inactive),
COc1cc(OC)c(OC)cc1CN1CCN(Cc2ccc(SC)cc2)CC1,85.9% (inactive),
CN1CC(=O)N(CC(=O)Nc2ccc(N(C)C)cc2)c2ccccc2C1=O,101% (inactive),
Cc1ccccc1-c1ccc(Nc2ccc(N3CCOCC3)cc2)nn1,92.9% (inactive),
CC1CCCC(N2CCN(C(=O)c3ccc([N+](=O)[O-])cc3)CC2)C1 (stereo unspecified),94.9% (inactive),
COCCCNc1nc(=S)[nH]c2cc(OC)c(OC)cc12,102% (inactive),
OCCCCNc1cccc2ccccc12,90.5% (inactive),
COCCNCc1nc2sc(C)c(-c3ccccc3)c2c(=O)[nH]1,91% (inactive),
COc1ccc(N2CCN(CC(=O)Nc3cccc(S(=O)(=O)N4CCOCC4)c3)CC2)cc1,96.6% (inactive),
CCOc1cc(/C=N/NC(=O)CSc2cccc3cccnc23)ccc1O,96.1% (inactive),
Cc1cc(-c2ccccc2)nc2c(Br)c(=O)[nH]n12,99.6% (inactive),
O=C(O)c1ccccc1NS(=O)(=O)c1ccc(N/N=C/c2ccc(O)c(O)c2)c([N+](=O)[O-])c1,105% (inactive),

SMILES,viability,outcome
COc1cc(/C=N/NS(=O)(=O)c2ccc(C)c([N+](=O)[O-])c2)ccc1O,107% (inactive),
C[C@]12CC[C@H]3C(=CCc4cc(O)ccc43)[C@@H]1CCC2=O,93% (inactive),
CC1CCC/C(=C\c2ccc(O)cc2)C1=O (stereo unspecified),99.8% (inactive),
CN(C)c1ccc(/C=C2/NC(=O)NC2=O)cc1,94.4% (inactive),
O=C1NC(=S)NC1=Cc1ccc(O)cc1,91.2% (inactive),
CCOc1ccccc1NC(=O)C(NCC1(N2CCCCC2)CCCCC1)c1ccccc1 (stereo unspecified),88.3% (inactive),
O=C(Nc1cc(Br)c(O)c(Br)c1)c1cccc(NC(=O)c2ccco2)c1,96.2% (inactive),
O=C(NC(=S)Nc1cccc2c(O)cccc12)c1ccco1,97.7% (inactive),
Brc1csc(C=Nc2ccc3c(c2)OCCOCCOCCOCCO3)c1,103% (inactive),
CCN(CC)c1ccc(/C=N/NC(=O)OC)c(O)c1,96.8% (inactive),
Cc1ccccc1C(=O)Nc1ccc(N2CCCC2)cc1,102% (inactive),
COC(=O)c1ccc(NC(=S)Nc2ccc(O)cc2)cc1,105% (inactive),
COc1ccc(C(=O)/C=C/c2ccc(O)cc2)cc1,110% (inactive),
COC(=O)c1ccc(CNC(=O)COC(=O)/C=C/c2ccc(O)c(OC)c2)cc1,97.8% (inactive),
COCCCNC(=S)N1CCN(Cc2ccc3c(c2)OCO3)CC1,92.5% (inactive),
O=C(CC(c1ccccc1)c1ccccc1)Nc1ccc(O)cc1,90.4% (inactive),
CCOC(=O)C1CCCN(C2=NC(=O)/C(=C/c3ccc(O)c(OCC)c3)S2)C1 (stereo unspecified),97.8% (inactive),
CCN(CC)S(=O)(=O)c1cccc(-c2n[nH]c(=S)n2/N=C/c2ccc(OC(F)F)cc2)c1,84% (inactive),
Nc1ccc(N2CCCC2)c(S(=O)(=O)Nc2cccc(C(F)(F)F)c2)c1,83.9% (inactive),
COc1ccc2c(c1)-c1nc(/N=C/c3c(O)ccc4ccccc34)sc1CC2,97.4% (inactive),
